# Compounds with a hit are over-represented: about 2% of the library has one in this group of screens.
# NadD block: blocks S. aureus nicotinate mononucleotide adenylyltransferase; purified NadD enzyme, colorimetric absorbance read-out; inhibition, % at 20 µM; 0.78% of 360,000 active; in the data active = inhibition above about 26%
# ARNT-TACC3 inh: disrupts binding between human ARNT and TACC3 | Q9Y6A5 | AlphaScreen His-ARNT PAS-B/GST-TACC3 binding, luminescence; TACC3 fragment carries E629A point mutation | inhibition, % at 9.99 µM | 0.66% of 390,000 active | AID 623870;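 active = mean inhibition of replicates at least 50% and at least half of replicates each reaching 50%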;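 note: 0% = complete ARNT plus TACC3 wells and 100% = ARNT alone without TACC3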
# DAGLB inhibitor: blocks human DAGLB lipase activity. HEK293T DAGLB membrane lysate, EnzChek fluorogenic substrate. Q8NCG7. inhibition, % at 5.17 µM. 0.059% of 340,000 active; in the data active = inhibition above about 34%;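 note: 0% = enzyme with vehicle and 100% = wells lacking enzyme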
# Neddylation inh: inhibitors of human cullin neddylation; 0.58% of 360,000 active; AID 651699; TR-FRET cullin neddylation, biochemical; P61081+Q13564; inhibition, % at 25 µM; in the data active = inhibition above about 36%
# HGIII-sPLA2 inh: Inhibits HGIII-sPLA2 liposome hydrolysis, primary screen; 0.56% of 370,000 active; Q9NZ20; inhibition, % at 12.2 µM; QFRET BODIPY PC-A2 liposome hydrolysis, fluorescence; AID 743126;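 active = inhibition above mean plus 3 SD of compounds lying within the high and low control bounds, cut at about 19% in these data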;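 note: 0% = median of test compound wells and 100% = no enzyme DMSO wells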
# Target sequence (Q9NZ20 whole entry, looked up): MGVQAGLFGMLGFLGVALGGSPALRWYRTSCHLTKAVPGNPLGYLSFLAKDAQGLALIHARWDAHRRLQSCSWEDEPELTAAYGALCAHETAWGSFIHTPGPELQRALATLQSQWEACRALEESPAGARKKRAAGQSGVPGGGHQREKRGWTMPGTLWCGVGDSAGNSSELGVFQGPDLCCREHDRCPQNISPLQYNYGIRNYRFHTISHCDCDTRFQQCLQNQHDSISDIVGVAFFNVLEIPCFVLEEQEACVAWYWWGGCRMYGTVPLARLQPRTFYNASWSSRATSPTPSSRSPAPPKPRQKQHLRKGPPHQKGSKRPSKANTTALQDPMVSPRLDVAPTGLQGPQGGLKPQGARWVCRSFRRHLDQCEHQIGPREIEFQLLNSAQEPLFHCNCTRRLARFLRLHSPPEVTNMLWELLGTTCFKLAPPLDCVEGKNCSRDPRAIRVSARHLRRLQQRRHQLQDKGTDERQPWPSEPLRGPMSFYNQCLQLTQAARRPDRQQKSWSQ
# Starred values were filed as active, the others as inactive; nt = no result given; + = active, no number; ! = repeats disagree.
SMILES,NadD block,ARNT-TACC3 inh,DAGLB inhibitor,Neddylation inh,HGIII-sPLA2 inh
O=C(Nc1nnc(-c2ccco2)o1)c1ccc(N2C(=O)CCC2=O)cc1,-5.9,58.1*,-0.1,-1.7,2.0
C[C@@H]1CN([C@@H](C)CO)C(=O)c2cccc(NC(=O)C3CCOCC3)c2O[C@H]1CN(C)C,nt,6.5,nt,nt,nt
C[C@H](CO)N1C[C@H](C)[C@H](CN(C)C(=O)Nc2ccccc2)Oc2ncc(/C=C/c3ccccc3)cc2C1=O,nt,3.3,nt,nt,nt
Cc1cc(NC(=O)CSc2nnc(-c3ccc(O)cc3)o2)no1,-2.7,46.8*,0.6,6.3,-6.0
O=C(c1ccoc1)N1CCN(c2cc(-c3ccccc3)nc3cc(-c4ccccc4)nn23)CC1,17.3,nt,-1.1,nt,4.8
COc1ccc(/C=C/C(=O)NC2=NCCS2)cc1OC,-4.1,0.4,-0.9,nt,-4.1
Cc1cc(-c2ccc(F)cc2)nc2cc(C(N)=O)nn12,4.9,40.8*,0.4,nt,2.5
C[C@@H]1CN([C@H](C)CO)C(=O)c2cc(-c3cncnc3)cnc2O[C@H]1CN(C)C(=O)c1ccccc1F,nt,+,nt,nt,nt
CO[C@@H]1CN(C)C(=O)c2cc(NS(=O)(=O)c3cccc(C)c3)ccc2OC[C@@H](C)NC[C@H]1C,nt,12.7*,nt,nt,nt
Nn1c(-c2ccccn2)nnc1-c1ccccn1,-0.6,79.5*,0.6,0.1,7.7
Cc1noc(C)c1S(=O)(=O)N(C)C[C@H]1Oc2ccc(NC(=O)C3CC3)cc2CC(=O)N([C@H](C)CO)C[C@@H]1C,nt,3.0,nt,nt,nt
COc1ccc2oc(C(=O)OCC(=O)N(C)C3CCCCC3)c(C)c2c1,-5.7,-21.3,-5.6,59.2*,7.3
CC(=O)Nc1nc2ccccc2n1CCOc1ccccc1,2.9,-0.9,1.2,-0.2,-4.8
COc1ccccc1/C=C/c1nc(S(=O)(=O)c2ccccc2)c(NCCN(C)C)o1,-2.6,-1.1,-1.2,41.8*,1.2
O=C(CSc1ccc(-c2cccc([N+](=O)[O-])c2)nn1)NCc1ccccc1,-2.2,0.3,0.9,-26.0,0.2
C=CCOC(=O)COc1ccc2c(C)c(C)c(=O)oc2c1C,1.5,nt,-1.3,40.6*,0.5
Cc1ccc2[nH]c3c(Cl)ncnc3c2c1,-5.2,2.9,nt,nt,1.0
CCC(=O)Nc1c(C(=O)Nc2cccc(OC)c2)oc2ccccc12,-9.0,-15.2,-5.1,17.8,-9.0
Oc1ccc(/C=N/NC(=S)NCCN2CCOCC2)c(O)c1,4.1,60.3*,-1.6,-0.1,-2.3
COc1ccc2sc(-c3ccc(SC)cc3)c(C#CCO)c2c1,-7.0,0.2,-4.1,38.5*,-6.8
Cc1cc(NC(=O)CSc2nnc(C)o2)no1,5.3,46.8*,-1.7,0.6,2.6
C[C@H](NC(=O)C[C@H]1CC[C@@H](NC(=O)C2CC2)[C@@H](CO)O1)c1ccccc1,nt,-2.1,nt,nt,nt
CCOc1ccc(-n2nc3ccc(N)cc3n2)cc1,3.8,-4.7,0.6,nt,1.7
COc1cc(/C=C2\C(=N)N3N=C(S(C)(=O)=O)SC3=NC2=O)cc(OC)c1OCCOc1ccc(C)cc1,30.3*,4.1,5.0,-8.1,-9.6
O=C(NCCc1cnc[nH]1)Nc1cccc(C(F)(F)F)c1,-2.7,48.5*,-4.0,-2.8,-7.7
SMILES,NadD block,ARNT-TACC3 inh,DAGLB inhibitor,Neddylation inh,HGIII-sPLA2 inh
COc1cc2c(cc1NC(=O)CN1C(=O)NC3(CCc4ccccc43)C1=O)oc1ccccc12 (configuration not stated),35.5*,-2.8,1.1,26.1,-35.6
C#CCOCCOCCOCCNc1nc(N2CCN(C(=O)[C@H]([C@@H](C)CC)n3cc([C@@H](N)CO)nn3)CC2)nc(N2CCN(C(=O)[C@H](Cc3ccc(O)cc3)n3cc([C@@H](N)CC(C)C)nn3)CC2)n1,6.0,9.4,1.5,-18.0,-4.7
COc1ccc(N2C(=O)c3ccccc3NC23CCCCC3)cc1,3.5,6.5,-2.5,41.3*,-3.8
COc1cc(NC(=O)c2cc(=O)[nH]c3ccc(S(=O)(=O)N4CCOCC4)cc23)cc(OC)c1,13.5,-5.9,2.8,6.5,-8.1
Cc1cc(C)cc(-n2c(C)cc(/C=C3\C(=N)N4N=C(CC(C)C)SC4=NC3=O)c2C)c1,34.6*,-3.7,0.9,nt,-3.9
COc1ccc(C2CC(=O)Oc3c(C(CCN4CCCC(C)C4)c4ccc(N(C)C)cc4)c(OC)cc(OC)c32)cc1 (configuration not stated),1.7,20.2,3.6,-17.3,1.2
CC(C)n1cnc2c(NCc3ccccc3)cc(N[C@H](C)CO)cc21,9.3,34.5*,-4.1,-4.0,nt
CC(C)CC#Cc1cnc2c(c1)C(=O)N([C@@H](C)CO)C[C@H](C)[C@H](CN(C)Cc1ccc(C(=O)O)cc1)O2,nt,-7.9,nt,nt,nt
COc1ccc(CNC(=O)C(c2ccco2)N(C(=O)c2snc(C(N)=O)c2N)c2ccccc2OC)cc1 (configuration not stated),1.2,-8.0,2.5,39.2*,-8.9
COC(=O)C(CC#Cc1ccc2c(c1)[C@]1(C(=O)N2)[C@H](C(=O)N2CCCCCCC2)[C@H]2C(=O)O[C@H](c3ccccc3)[C@H](c3ccccc3)N2[C@@H]1c1ccc(OCCO)cc1)C(=O)OC,nt,35.2,nt,nt,nt
C=CCNC(=O)NC(=O)COC(=O)/C(C#N)=C/c1cc(C)n(CCC(C)C)c1C,-6.7,-7.4,0.0,nt,-0.8
C=CCNc1nc2c3ccccc3n(C(C)=O)c2s1,3.8,+,0.1,-3.8,4.4
COc1ccc(-c2ccc3nnc(SCC(=O)N4CCCC4)n3n2)cc1,0.1,-0.3,0.9,55.9*,0.8
Cc1ccnc2c1ccc1c(C)ccnc12,0.0,69.6*,0.8,0.0,nt
CCOc1cccc(/C=N/NC(=O)c2cc(C3CC3)[nH]n2)c1O,4.5,71.4*,1.2,6.1,-13.4
COc1cc(/C=C2\C(=N)N3N=C(S(C)(=O)=O)SC3=NC2=O)cc(OC)c1OCCOc1cccc(C)c1,31.5*,5.2,1.3,-66.5,-7.9
O=C(N/N=C(\c1ccccc1)c1cccnc1)c1cccc(F)c1,-3.2,56.9*,0.8,-11.7,1.9
CCC(c1nnc(SCC(=O)Nc2cc(C)on2)o1)N(C)C (configuration not stated),2.4,75.5*,2.9,3.8,7.0
COc1cc(/C=C2/C(=N)N3N=C(C)SC3=NC2=O)ccc1OS(=O)(=O)c1ccc(C)cc1,1.0,3.3,2.6,1.0,-9.2
CCOc1ccc2nc(/N=C/c3c(C)[nH]n(-c4ccccc4)c3=O)sc2c1,-0.1,27.4*,-0.6,12.3,-1.5
CC(=O)Nc1ccc(/C=C/c2nc3ccccc3o2)cc1,-5.3,-13.8,-1.8,46.7*,-4.7
CCC(=O)N[C@@H]1C=C[C@@H](CC(=O)NCc2ccc(OC)cc2)O[C@H]1CO,nt,-33.2,nt,nt,nt
Cc1noc(C)c1NC(=O)Nc1cccc2c1O[C@H](CN(C)CC1CCCCC1)[C@@H](C)CN([C@H](C)CO)C2=O,nt,9.4,nt,nt,nt
CC1CC(=O)c2cnc(Nc3ccccc3)nc2C1 (configuration not stated),-1.7,-1.8,0.5,38.1*,5.0
